Read-out in test [1]: UDP glucuronosyltransferase (UGT1A6), UGT1A6 (gene 54578)
The test can be described thus: LTEA_HepaRG_UGT1A6: Life Technologies and Expression Analysis (LTEA) Assay for UDP glucuronosyltransferase (UGT1A6) using HepaRG (AID 2283539; active = hit-call score of the fitted dose curve at least 0.9, where 1 is the maximum; inactive = score below 0.9). Particulars: mRNA level, 48 h; actives raise or lower the signal. The essentials: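 Endpoint is UGT1A6 transcript induction or loss in a human liver cell line, quantified by TaqMan qRT-PCR 48 h after dosing. Concentrations ran from 100 uM downward in half-log steps in 0.5% DMSO; activity was fitted in both directions versus vehicle.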

Read-out in test [2]: X-box binding protein 1 (XBP1), XBP1 (gene 7494)
The test can be described thus: LTEA_HepaRG_XBP1: Life Technologies and Expression Analysis (LTEA) Assay for X-box binding protein 1 (XBP1) using HepaRG (AID 2283540; active = hit-call score of the fitted dose curve at least 0.9, where 1 is the maximum; inactive = score below 0.9). Conditions: mRNA level, 48 h; actives raise or lower the signal. Summed up:
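Human HepaRG monolayers receive test chemical for 48 h across an eight-point half-log series starting at 100 uM. XBP1 mRNA gain or loss is scored against DMSO by qRT-PCR.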

A short description of test [3]: ATG_XTT_Cytotoxicity: Cytotoxicity Assessment in the Attagene TRANS-FACTORIAL HepG2 Assay (AID 2283584). The essentials: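 Transfect HepG2 with GAL4-UAS reporter units, dose compound, incubate 24 h, then measure viable cell number by XTT. Fit concentration response against DMSO baseline.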
The nature of test [4]: Tanguay_ZF_120hpf_MORT_legacy: (Legacy) Oregon State University Tanguay Lab 120 Hour Post-fertilization zebrafish Assay for Mortality (AID 2283633).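 For AC50: fitted as increase in binary mortality versus DMSO negative control.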 The essentials:
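Mortality endpoint from a multiplexed whole-embryo zebrafish screen. Dechorionated wild-type embryos received compound at 6 hpf and remained under static exposure at 28C until 120 hpf, with death noted as a present/absent call.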

Test [5] in a line: Tanguay_ZF_120hpf_YSE_legacy: (Legacy) Oregon State University Tanguay Lab 120 Hour Post-fertilization zebrafish Assay for Yolk Sac Edema (AID 2283634).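 For AC50: actives raise the incidence of yolk sac edema above the DMSO baseline.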 Summed up:
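Readout: presence or absence of yolk sac edema at 120 hpf, fitted upward against DMSO controls. Exposure ran statically from 6 hpf in dechorionated embryos kept at 28C.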

Test [6] can be described thus: Tanguay_ZF_120hpf_AXIS_legacy: (Legacy) Oregon State University Tanguay Lab 120 Hour Post-fertilization zebrafish Assay for Body Axis Malformation (AID 2283635).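 For AC50: potency for an increased fraction of larvae scored with body axis malformation.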 The essentials:
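Static 6–120 hpf chemical exposure of dechorionated wild-type 5D zebrafish, one per well at 28C; morphology endpoint scored binary at 120 hpf relative to DMSO control.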

A short description of test [7]: Tanguay_ZF_120hpf_EYE_legacy: (Legacy) Oregon State University Tanguay Lab 120 Hour Post-fertilization zebrafish Assay for Eye Malformation (AID 2283636).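 Note: binary presence or absence of eye malformation scored by brightfield in 120 hpf larvae.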 Summed up:
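Dechorionated Tropical 5D zebrafish embryos, one per well from 6 hpf, static exposure to 120 hpf at 28C, 0.64% DMSO. Eye malformation scored present/absent by brightfield; dead embryos not scored.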

Test [8] can be described thus: Tanguay_ZF_120hpf_SNOU_legacy: (Legacy) Oregon State University Tanguay Lab 120 Hour Post-fertilization zebrafish Assay for Snout Malformation (AID 2283637). The essentials:
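Dechorionated tropical 5D wild-type zebrafish embryos exposed statically from 6 to 120 hpf at 28C, one per well, in 0.64% DMSO. Snout malformation scored as present/absent by brightfield at 120 hpf; dead embryos not scored.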

The nature of test [9]: Tanguay_ZF_120hpf_JAW_legacy: (Legacy) Oregon State University Tanguay Lab 120 Hour Post-fertilization zebrafish Assay for Jaw Malformation (AID 2283638).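 For AC50: active means more embryos with jaw malformation than DMSO controls.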 Summed up:
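Static waterborne exposure of dechorionated wild-type (Tropical 5D) zebrafish from 6 to 120 hpf at 28C, 0.64% DMSO vehicle; 5uM trimethyltin chloride served as positive control. Jaw morphology recorded as binary at 120 hpf.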

Test [10] is described as follows: Tanguay_ZF_120hpf_PE_legacy: (Legacy) Oregon State University Tanguay Lab 120 Hour Post-fertilization zebrafish Assay for Pericardial Edema (AID 2283640).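 For AC50: potency for increased incidence of pericardial edema versus DMSO baseline.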 Summed up: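 Read-out is the presence or absence of pericardial edema at 120 hpf under brightfield, with gain of signal fitted against DMSO controls. Larvae (5D wild-type) were statically exposed at 28C with 0.64% final DMSO.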

A short description of test [11]: LTEA_HepaRG_LDH_cytotoxicity: Cytotoxicity Assessment in the Life Technologies and Expression Analysis (LTEA) Assay (AID 2283563).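 For AC50: LDH activity released into spent culture medium as a marker of cell death.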 Summed up:
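Human HepaRG hepatic cells are treated with test chemicals for 48 h at up to 100 uM in 0.5% DMSO. Cytotoxicity is scored from medium LDH against the vehicle control.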

Test [12] in a line: TOX21_p53_BLA_p2_viability: Viability Assessment in the Tox21 HCT-116 p53 Agonism Beta-lactamase Assay, Phase 2 (AID 2283591).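 Note: actives lower the ATP signal meaning cytotoxicity.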 The essentials:
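HCT116 p53-bla cells, 4000/well, dosed after 5 h plating (217-fold dilution of DMSO stocks) and incubated 16 h at 37C. Viability taken as cellular ATP by CellTiter-Glo luminescence after 30 min RT; signal loss marks cytotoxicity.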

The target of test [13] is Cellular tumor antigen p53 (Homo sapiens) (UniProt P04637). The test can be described thus: TOX21_p53_BLA_p2_ratio: Tox21 HCT-116 p53 Agonism Beta-lactamase Assay, Ratio, Phase 2 (AID 2283592). The essentials: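 An inducible beta-lactamase reporter in HCT116 cells signals p53 pathway activation. After 16 h chemical exposure at 37C, cells load CCF4-AM substrate for 2 h at room temperature; activity is the cleaved/uncleaved emission ratio relative to DMSO.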

Test [14] in a line: TOX21_p53_BLA_p4_viability: Viability Assessment in the Tox21 HCT-116 p53 Agonism Beta-lactamase Assay, Phase 4 (AID 2283597).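 Note: hits lower the luminescence signal meaning cytotoxicity.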 Summed up: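 Compound exposure of HCT116 cells lasts 16 h at 37C, 5% CO2, with DMSO stocks diluted 217-fold. Cellular ATP is then quantified by CellTiter-Glo luminescence after 30 min at room temperature.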
Test [15] addresses Cellular tumor antigen p53 (Homo sapiens) (UniProt P04637). The test can be described thus: TOX21_p53_BLA_p4_ratio: Tox21 HCT-116 p53 Agonism Beta-lactamase Assay, Ratio, Phase 4 (AID 2283601). Summed up:
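HCT-116 p53 beta-lactamase reporter cells (4000/well) preincubated 5 h, then compound (217-fold dilution of DMSO stock) for 16 h at 37C. CCF4-AM substrate added 2 h at room temperature; 460/530 nm emission ratio fitted upward versus DMSO.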

Test [16] in a line: Tanguay_ZF_120hpf_OTIC_legacy: (Legacy) Oregon State University Tanguay Lab 120 Hour Post-fertilization zebrafish Assay for Otic Vesicle Malformation (AID 2283639). Summed up: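 Tropical 5D wild-type zebrafish embryos were exposed statically in sealed, foil-covered plates at 28C until 120 hpf, with 0.64% (vol/vol) DMSO final. Otic vesicle malformation was scored present/absent by brightfield microscopy, with DMSO as baseline.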

Test [17] deals with Cellular tumor antigen p53 (Homo sapiens) (UniProt P04637). The test can be described thus: TOX21_p53_BLA_p3_ratio: Tox21 HCT-116 p53 Agonism Beta-lactamase Assay, Ratio, Phase 3 (AID 2283596). The essentials: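 HCT116 p53-bla cells (4000/well) given compound in DMSO (217-fold dilution) after 5 h, incubated 16 h at 37C. CCF4-AM substrate 2 h at room temperature; 460/530 nm emission ratio, gain fitted against DMSO.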

Test [18] in a line: TOX21_p53_BLA_p5_viability: Viability Assessment in the Tox21 HCT-116 p53 Agonism Beta-lactamase Assay, Phase 5 (AID 2283600). The essentials: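 Counter-readout for cytotoxicity: ATP-dependent luminescence from CellTiter-Glo, read in the beta-lactamase wells after 30 min at RT, following a 16 h compound exposure at 37C.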
Test [19] in a line: TOX21_p53_BLA_p3_viability: Viability Assessment in the Tox21 HCT-116 p53 Agonism Beta-lactamase Assay, Phase 3 (AID 2283593).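 Note: cells exposed to compound for 16 h before reading.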 The essentials:
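HCT116 cells, 4000/well, dosed 5 h after plating by pin transfer (217-fold dilution from DMSO stock) and incubated 16 h at 37C, 5% CO2. Viability read as ATP luminescence with CellTiter-Glo after 30 min at room temperature.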

Test [20] concerns the target Cellular tumor antigen p53 (Homo sapiens) (UniProt P04637). The test can be described thus: TOX21_p53_BLA_p5_ratio: Tox21 HCT-116 p53 Agonism Beta-lactamase Assay, Ratio, Phase 5 (AID 2283599). Summed up: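 HCT-116 p53-bla cells (4000/well) plated 5 h, dosed with compound (217-fold DMSO dilution) for 16 h at 37 C; CCF4-AM substrate 2 h at room temperature. Activity is the 460/530 nm emission ratio (405 nm excitation), fitted in gain-of-signal direction versus DMSO.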

Inconclusive results are not listed. Calls of active or inactive are those of the source. Rule for the calls, unless noted: active = hit-call score of the fitted dose curve at least 0.9, where 1 is the maximum; inconclusive = response in the unintended direction; inactive = score below 0.9.

Chain of Cellular tumor antigen p53 (Homo sapiens) (P04637 whole entry, looked up): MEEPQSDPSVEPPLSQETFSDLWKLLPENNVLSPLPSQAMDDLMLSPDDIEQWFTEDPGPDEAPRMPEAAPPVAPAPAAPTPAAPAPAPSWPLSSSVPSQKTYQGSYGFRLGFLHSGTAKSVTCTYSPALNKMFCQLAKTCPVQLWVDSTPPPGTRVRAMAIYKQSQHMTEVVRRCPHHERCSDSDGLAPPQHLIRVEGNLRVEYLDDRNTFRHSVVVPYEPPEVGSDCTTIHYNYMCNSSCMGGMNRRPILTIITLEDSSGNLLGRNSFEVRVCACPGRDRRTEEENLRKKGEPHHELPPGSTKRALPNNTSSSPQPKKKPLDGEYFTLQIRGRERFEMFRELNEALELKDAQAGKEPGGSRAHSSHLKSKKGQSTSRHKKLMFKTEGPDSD

`C=CCOC(Cn1ccnc1)c1ccc(Cl)cc1Cl` (configuration not stated): the AC50 in test [1] was 72.4 µM (active); in test [4] it was 13.8 µM (active); in [5] it was 1.46 µM (active); in [8], 4.34 µM (active); in test [9], 3.98 µM (active). The result in test [2], in test [3], in [6], in test [7] and in [10] was inactive.
In the case of `CCOC(=O)COc1cc(-n2ncc(C(F)(F)F)c(C)c2=O)c(F)cc1Cl`, the result in test [1], in test [2], in [11], in test [12], in [13] and in [14] was inactive. Further, the result in test [15], in test [4], in test [5], in [6], in test [7] and in [8] was inactive. The compound was called inactive in test [16] and in test [10].
Regarding `COC(=O)c1ccccc1C(=O)O`, the compound was called inactive in test [1], in test [2], in [11], in test [17], in test [14] and in test [18]. Further, the compound was classed as inactive in test [4], in test [5], in test [6], in test [8], in test [9] and in test [10].
As for `COc1c(Cl)ccc(Cl)c1C(=O)O`, the outcome in [1], in test [2], in test [11], in test [4], in test [5] and in test [6] was inactive. Also, the outcome in [7], in test [8], in [9], in test [16] and in test [10] was inactive.
Turning to `CCCOC(=O)c1ccc(C(=O)OCCC)nc1`, the result in test [1], in [2], in test [11], in test [12], in test [19] and in test [17] was inactive. Besides, the outcome in test [14], in test [20], in test [15], in [7], in test [8] and in test [9] was inactive. Further, the compound was classed as inactive in [16] and in test [10]. For the same compound, the AC50 in test [4] is 5.38 µM (active); in test [5], 1.17 µM (active); in test [6], 0.968 µM (active).
With `OB(O)O`, the outcome in test [1], in test [2], in [11], in [12], in test [13] and in test [17] was inactive. The outcome in [14], in test [20], in test [15], in test [4], in test [5] and in [6] was inactive. The compound was classed as inactive in test [7], in [8], in test [9] and in test [10].
Take `CC(C)(C)[C@@H](O)[C@@H](Cc1ccc(Cl)cc1)n1cncn1`: the result in test [1], in test [2], in test [11], in test [12], in test [13] and in test [19] was inactive. Also, the result in test [17], in test [14], in test [18], in [15], in [4] and in test [7] was inactive. Also, the compound was classed as inactive in test [9]. For the same compound, the AC50 in [5] is 36.1 µM (active); in test [6], 40.9 µM (active); in [8], 10.5 µM (active); in [10] it was 45.9 µM (active).
As for `S=C([S-])NCCNC(=S)[S-].[Mn+2]`, the AC50 in [1] was 3.64 µM (active); in test [2] it was 3.17 µM (active); in [11] it was 3.77 µM (active). Also, the result in test [4], in test [5], in [7], in [8], in test [9] and in test [16] was inactive. The outcome in test [10] was inactive.

In general, AC50 refers to the concentration at which the activity in the assay is half-maximal.

The values above are taken from PubChem BioAssay (EPA / NIEHS).
